# Test results: PubChem BioAssay (Tox21)
# “And” between values parts separate entries of the source, which are not always exact repeats. Equal values may be shown once. Inconclusive results are not listed. Where a call stands in place of a potency, no number is given. Where a structure was tested more than once in an assay, its records may differ in their call. The source made the active and inactive calls. Unless noted, the call rests on the fitted dose curve; in most records, active means well fitted curve in the direction sought with a large enough effect in the repeat runs; inconclusive means weak or mixed curves; inactive means no such curve, though single readings can be large; an effect the other way counts as inactive or inconclusive.
# Assays:
# [1] = qHTS assay to identify small molecule antagonists of the estrogen related receptor (ERR) signaling pathway from Tox21 library - cell viability counter screen (AID 1224834); further: nearly all actives have a fitted effect of over 30% in size; further: potency means the concentration at half of the fitted maximal effect
# Summary of the method: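 CellTiter-Fluor fluorescence, read after 30 min at 37 C, measures viability of ERR cells. Cells plated at 2,000/well and incubated 6 h before pin-tool compound addition, then exposed 17.5 hours at 37 C.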
# [2] = molecular target: Luciferin 4-monooxygenase (Photinus pyralis) (UniProt P08659); experiment: qHTS assay to identify small molecule inhibitors of firefly luciferase (AID 1224835); further: nearly all actives have a fitted effect of over 25% in size; further: potency means the concentration at half of the fitted maximal effect
# Sequence of Luciferin 4-monooxygenase (Photinus pyralis) (P08659 whole entry, looked up): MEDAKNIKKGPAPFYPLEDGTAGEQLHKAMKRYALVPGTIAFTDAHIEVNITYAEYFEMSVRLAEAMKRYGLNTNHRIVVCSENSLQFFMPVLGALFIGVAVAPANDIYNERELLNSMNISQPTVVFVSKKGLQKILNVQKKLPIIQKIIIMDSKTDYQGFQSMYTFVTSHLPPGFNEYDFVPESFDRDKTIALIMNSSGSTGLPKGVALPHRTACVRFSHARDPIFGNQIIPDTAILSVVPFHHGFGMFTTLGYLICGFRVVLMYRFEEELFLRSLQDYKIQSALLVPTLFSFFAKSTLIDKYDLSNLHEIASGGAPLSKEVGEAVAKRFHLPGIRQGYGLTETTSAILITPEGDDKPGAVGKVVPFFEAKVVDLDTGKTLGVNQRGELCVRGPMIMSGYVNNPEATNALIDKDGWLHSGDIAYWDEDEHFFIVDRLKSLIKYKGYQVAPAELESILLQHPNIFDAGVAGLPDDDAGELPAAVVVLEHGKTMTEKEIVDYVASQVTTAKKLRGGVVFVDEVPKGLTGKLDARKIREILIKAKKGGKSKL
# Summary of the method: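 Biochemical qHTS: compounds run as interplate titrations against purified firefly enzyme, with D-luciferin and ATP each at its KM concentration. Light output recorded by CCD imaging.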
# [3] = qHTS assay to identify small molecule agonists of the constitutive androstane receptor (CAR) signaling pathway - cell viability counter screen (AID 1224836); further: nearly all actives have a fitted effect of over 45% in size
# Summary of the method: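 HepG2 cells stably carrying hCAR and a CYP2B6-2.2kb reporter; 15-concentration compounds plus PK11195 (final 0.75 uM), 23 hr at 37 C/5% CO2. Viability read by CellTiter-Fluor fluorescence.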
# [4] = qHTS assay to identify small molecule antagonists of the constitutive androstane receptor (CAR) signaling pathway - cell viability counter screen (AID 1224837); further: nearly all actives have a fitted effect of over 45% in size
# Summary of the method: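 Cytotoxicity counter-screen: CellTiter-Fluor fluorescence after 23 h compound exposure (15-point qHTS) in double-stable HepG2-CYP2B6-hCAR cells, with 50 nM CITCO added.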
# [5] = qHTS assay to identify small molecule antagonists of the estrogen related receptor signaling pathway with the pleiotropic PPARgamma coactivator (PGC) from Tox21 10K library - cell viability counter screen (AID 1224840; active means well fitted cell-killing curve with a large enough effect in the repeat runs, not every such curve was filed as active; further: nearly all actives have a fitted effect of over 40% in size; further: potency means the concentration at half of the fitted maximal effect)
# Summary of the method: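 Counter-screen for cytotoxicity: after 17.5 h compound exposure at 37 C, CellTiter-Fluor reagent added to PGC/ERR cells for 30 min and fluorescence read. Cells were seeded at 2,000 per well 6 h before dosing.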
# [6] = molecular target: Thyrotropin receptor (Homo sapiens) (UniProt P16473); experiment: qHTS assay to identify small molecule agonists of the thyroid stimulating hormone receptor (TSHR) signaling pathway (AID 1224843; calls by dose curve; further: nearly all actives have a fitted effect of over 45% in size; further: potency means the concentration at half of the fitted maximal effect)
# Sequence of Thyrotropin receptor (Homo sapiens) (P16473 whole entry, looked up): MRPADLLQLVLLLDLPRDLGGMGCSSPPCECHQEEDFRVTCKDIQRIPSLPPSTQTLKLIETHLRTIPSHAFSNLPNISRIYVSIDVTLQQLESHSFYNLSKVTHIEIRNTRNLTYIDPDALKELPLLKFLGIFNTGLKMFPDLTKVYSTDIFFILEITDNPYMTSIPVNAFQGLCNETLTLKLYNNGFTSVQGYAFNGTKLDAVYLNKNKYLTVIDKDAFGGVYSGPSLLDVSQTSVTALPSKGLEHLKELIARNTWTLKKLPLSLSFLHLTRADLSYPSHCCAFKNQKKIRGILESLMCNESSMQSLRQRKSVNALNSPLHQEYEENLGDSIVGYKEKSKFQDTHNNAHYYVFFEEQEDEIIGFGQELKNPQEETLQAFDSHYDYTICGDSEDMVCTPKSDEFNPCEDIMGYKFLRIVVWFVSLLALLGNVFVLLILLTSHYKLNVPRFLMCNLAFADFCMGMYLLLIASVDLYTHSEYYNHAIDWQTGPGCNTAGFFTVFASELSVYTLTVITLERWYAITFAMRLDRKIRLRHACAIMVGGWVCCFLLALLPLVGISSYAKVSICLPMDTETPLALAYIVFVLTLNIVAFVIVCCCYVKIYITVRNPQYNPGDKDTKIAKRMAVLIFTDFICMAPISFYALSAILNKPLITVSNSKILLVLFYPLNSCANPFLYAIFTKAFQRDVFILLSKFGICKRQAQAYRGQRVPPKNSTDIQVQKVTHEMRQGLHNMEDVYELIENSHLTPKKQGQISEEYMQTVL
# Summary of the method: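 HEK293/TSHR, 800 cells/well; cpd 30 min RT; add cAMP-d2 + anti-cAMP-cryptate, 1 h RT; fluorescence read on plate reader. 15-pt titration, n=3.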
# [7] = qHTS assay to identify small molecule agonists of the hypoxia (HIF-1) signaling pathway - cell viability counter screen (AID 1224844; calls by dose curve; further: nearly all actives have a fitted effect of over 50% in size; further: potency means the concentration at half of the fitted maximal effect)
# Summary of the method: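 Cytotoxicity measured by CellTiter-Glo ATP luminescence in the wells also read for beta-lactamase signal. Cells were HRE-bla ME-180 (2,000/well, 0.5% dialyzed FBS), exposed to compounds for 17 h at 37C.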
# [8] = qHTS assay to identify small molecule agonists of H2AX (AID 1224845; active means well fitted activation curve with a large enough effect in the signal ratio in the repeat runs, not every such curve was filed as active; the % refers to the signal ratio)
# Summary of the method: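 Wild-type CHO-K1 cells, plated overnight, exposed 3hr at 37C to 15 concentrations (0.76% DMSO final). Lysed, then HTRF anti-pH2AX (S139) cryptate and anti-H2AX-d2 antibodies, 24 hr room temperature; 665/620 nm emission read.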
# [9] = qHTS assay to identify small molecule agonists of the hypoxia (HIF-1) signaling pathway (AID 1224846; active means well fitted activation curve with a large enough effect in the signal ratio in the repeat runs, not every such curve was filed as active; the % refers to the signal ratio)
# Summary of the method: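 Compounds added to ME-180 cells carrying hypoxia-response-element beta-lactamase reporter (0.5% dialyzed FBS, 5 h preplating), 17 h at 37C; agonist activity detected by CCF4-AM B/G FRET read-out.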
# [10] = qHTS assay to identify small molecule agonists of H2AX - cell viability counter screen (AID 1224847; calls by dose curve; further: top concentration of the series differs between compounds; nearly all actives have a fitted effect of over 30% in size)
# Summary of the method: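 CHO-K1 cells plated overnight at 37C, then exposed 3 h at 37C to compounds at 15 concentrations (0.76% DMSO final). Viability by CellTiter-Glo luminescence after 30 min at room temperature.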
# [11] = qHTS RealTime-Glo MT Cell Viability Assay in HepG2 cells - 24 hour (AID 1224867); further: nearly all actives have a fitted effect of over 50% in size; further: potency means the concentration at half of the fitted maximal effect
# Summary of the method: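 HepG2 cells were seeded at 600 cells/well together with NanoLuc luciferase and a cell-permeant prosubstrate, preincubated 5 h at 37 C/5% CO2, then pin-dosed with compounds in DMSO. Nonlytic luminescence from viable cells was read at each time point.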
# [12] = qHTS RealTime-Glo MT Cell Viability Assay in HEK293 cells - 32 hour (AID 1224868); further: nearly all actives have a fitted effect of over 50% in size; further: potency means the concentration at half of the fitted maximal effect
# Summary of the method: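 HEK293 cells were seeded at 600 cells/well together with NanoLuc luciferase and cell-permeant prosubstrate, preincubated 5 h at 37 C/5% CO2, then given compound in DMSO by pintool. Luminescence from viable-cell prosubstrate reduction was read repeatedly over 40 h.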
# [13] = A CellTox Green Cytotoxicity Assay to monitor cytotoxicity in HEK293 cells - 0 hour (AID 1224869); further: nearly all actives have a fitted effect of over 50% in size
# Summary of the method: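 Fluorescence from a DNA-binding dye excluded by viable cells was measured repeatedly in the same HEK293 wells (600 cells/well) during continuous compound exposure at 37 C. Each assay gives one read point: 0, 8, 16, 24, 32 or 40 h.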
# [14] = qHTS RealTime-Glo MT Cell Viability Assay in HepG2 cells - 40 hour (AID 1224870); further: nearly all actives have a fitted effect of over 50% in size; further: potency means the concentration at half of the fitted maximal effect
# Summary of the method: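 HepG2 cells (600/well) mixed with RealTime-Glo MT reagent, settled 5 h at 37 C/5% CO2 before compound addition. Nonlytic NanoLuc luminescence from viable-cell prosubstrate reduction read repeatedly during 40 h treatment at 37 C.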
# [15] = qHTS assay to identify small molecule antagonists of the estrogen related receptor signaling pathway with the pleiotropic PPARgamma coactivator (PGC) from Tox21 10K library (AID 1224841; call rule not given here; further: potency means the concentration at half of the fitted maximal effect)
# Summary of the method: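 Luminescence (One-Glo, 30 min at room temperature) after 18 h compound treatment at 37 C of PGC/ERR reporter cells plated at 2,000 cells/well and settled 6 h beforehand.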
# [16] = qHTS assay to identify small molecule agonists of the estrogen related receptor signaling pathway with the pleiotropic PPARgamma coactivator (PGC) from Tox21 10K library (AID 1224842); further: nearly all actives have a fitted effect of over 15% in size
# Summary of the method: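 PGC/ERR reporter cell line, 2,000 cells per well, incubated 6 h at 37 C before 23 nL compound in DMSO was added. After 18 h at 37 C, One-Glo luminescence read following 30 min at room temperature.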
# [17] = qHTS assay to identify small molecule antagonists of the estrogen related receptor (ERR) signaling pathway from Tox21 library (AID 1224848); further: nearly all actives have a fitted effect of over 50% in size; further: potency means the concentration at half of the fitted maximal effect
# Summary of the method: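 Compounds dissolved in DMSO are pin-transferred onto ERR reporter cells (2,000 per well) that have settled for 6 h at 37 C. Plates then incubate 18 h at 37 C before ONE-Glo luciferase reagent and a luminescence read 30 min later.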
# [18] = qHTS assay to identify small molecule agonists of the estrogen related receptor (ERR) signaling pathway from Tox21 library (AID 1224849; calls by dose curve; further: nearly all actives have a fitted effect of over 15% in size); conditions: ERR reporter cell line, ONE-Glo luciferase, 18 h; at 92.4 µM (top of the series) unless noted
# Summary of the method: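 Luminescent agonist read-out (One-Glo, 30-minute room-temperature incubation) following 18-hour compound treatment at 37 C of the ERR cell line, which had been plated 6 hours before dosing.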
# [19] = molecular target: Nuclear receptor subfamily 1 group I member 3 (Homo sapiens) (UniProt Q14994); experiment: qHTS assay to identify small molecule antagonists of the constitutive androstane receptor (CAR) signaling pathway (AID 1224838);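 further: HepG2 cells stably expressing hCAR with CYP2B6 luciferase reporter stimulated by CITCO; nearly all actives have a fitted effect of over 40% in size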; further: potency means the concentration at half of the fitted maximal effect
# Sequence of Nuclear receptor subfamily 1 group I member 3 (Homo sapiens) (Q14994 whole entry, looked up): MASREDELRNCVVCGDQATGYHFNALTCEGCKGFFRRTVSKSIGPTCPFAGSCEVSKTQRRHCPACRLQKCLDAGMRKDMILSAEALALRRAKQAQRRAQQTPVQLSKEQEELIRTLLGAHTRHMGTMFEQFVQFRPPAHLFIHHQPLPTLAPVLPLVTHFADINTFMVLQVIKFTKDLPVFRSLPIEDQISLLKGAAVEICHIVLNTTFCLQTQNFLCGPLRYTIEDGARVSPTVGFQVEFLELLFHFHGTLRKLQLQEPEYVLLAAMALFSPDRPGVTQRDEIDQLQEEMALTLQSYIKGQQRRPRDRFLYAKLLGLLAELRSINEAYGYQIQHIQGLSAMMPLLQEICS
# Summary of the method: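 Antagonism measured as luciferase signal (ONE-Glo, 30 min, room temperature) in CAR-stimulated cells: HepG2-CYP2B6-hCAR double-stable line exposed 24 hr at 37 C to compound in a 15-point series plus 50 nM CITCO.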
# [20] = molecular target: Nuclear receptor subfamily 1 group I member 3 (Homo sapiens) (UniProt Q14994); experiment: qHTS assay to identify small molecule agonists of the constitutive androstane receptor (CAR) signaling pathway (AID 1224839); further: nearly all actives have a fitted effect of over 15% in size; further: potency means the concentration at half of the fitted maximal effect;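 on activation: HepG2 cells stably carrying human CAR and a CYP2B6 luciferase reporter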
# Summary of the method: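 HepG2 cells stably co-transfected with hCAR and a CYP2B6-2.2kb luciferase reporter; compounds at 15 concentrations with 0.75 uM PK11195 present. After 24 hr at 37 C, luciferase read by ONE-Glo luminescence.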
SMILES,Potency [1],Potency [2],Potency [3],Potency [4],Potency [5],Potency [6],Potency [7],outcome [8],outcome [9],Potency [10],Potency [11],Potency [12],outcome [13],Potency [14],Potency [15],Potency [16],Potency [17],"activity change, positive = activation [18]",Potency [19],Potency [20]
CCOP(=O)(CN(CCO)CCO)OCC,inactive,inactive,inactive,inactive,inactive,inactive,inactive,inactive,inactive,inactive,inactive,inactive,inactive,inactive,–,–,–,–,–,–
CCC1(CC)C(=O)C=CNC1=O,inactive,inactive,inactive,inactive,inactive,inactive,inactive,–,inactive,inactive,inactive,inactive,inactive,inactive,inactive,inactive,inactive,4.55% [at 42.5 µM] (inactive),–,–
CCN[C@@H](C)Cc1ccccc1,inactive,inactive,inactive,inactive,inactive,inactive,inactive,inactive,–,inactive,inactive,inactive,inactive,inactive,inactive,inactive,inactive,9.72% (inactive),–,–
N#CN=C1SCCN1Cc1ccc(Cl)nc1,inactive,inactive,inactive,inactive,inactive,inactive,inactive,inactive,inactive,inactive,inactive,inactive,inactive,inactive,inactive,inactive,inactive,7.53% (inactive),–,–
CC(C)(N)Cc1ccccc1Cl,inactive,inactive,inactive,inactive,inactive,inactive,inactive,inactive,inactive,inactive,inactive,inactive,inactive,inactive,inactive,inactive,inactive,-8.42% [at 42.5 µM] (inactive),–,–
CNC(=O)Oc1cc(C)c(N(C)C)c(C)c1,inactive,inactive,inactive,inactive,inactive,–,inactive,inactive,inactive,inactive,inactive,inactive,inactive,inactive,inactive,inactive,inactive,4.59% (inactive),–,–
CN(C)CCN(C)C,inactive,inactive,inactive,inactive,inactive,inactive,inactive,inactive,inactive,inactive,inactive,inactive,inactive,inactive,inactive,inactive,inactive,9.25% (inactive),–,–
COc1ccc(CN2CCNCC2)c(OC)c1OC,inactive,inactive,inactive,inactive,inactive,–,inactive,inactive,–,inactive,inactive,inactive,inactive,inactive,inactive,inactive,inactive,-10% [at 42.5 µM] (inactive),–,–
BrCc1ccc(Br)cc1,–,inactive,inactive,inactive,inactive,inactive,inactive,–,inactive,inactive,inactive,inactive,inactive,inactive,–,–,–,–,inactive,inactive
O=C(O)CBr,inactive,inactive,inactive,inactive,–,inactive,inactive,inactive,inactive,inactive,inactive,inactive,inactive,inactive,inactive,inactive,inactive,-0.0549% (inactive),–,–
NC1(c2ccccc2)CCCCC1,–,inactive,–,–,inactive,inactive,inactive,inactive,inactive,inactive,inactive,inactive,inactive,inactive,–,–,–,–,–,inactive
Cn1c(N)nc2c3cccnc3ccc21,–,–,–,–,inactive,–,inactive,–,inactive,inactive,inactive,inactive,inactive,inactive,–,–,–,–,inactive,32.7 µM (active)
CC(C)(O)C(Cl)(Cl)Cl,inactive,inactive,inactive,inactive,inactive,inactive,inactive,–,inactive,inactive,inactive,inactive,inactive,inactive,–,–,–,–,–,–
Clc1nc(Cl)nc(Nc2ccccc2Cl)n1,inactive,–,inactive,inactive,–,inactive,inactive,inactive,inactive,inactive,inactive,inactive,inactive,inactive,inactive,inactive,inactive,2.23% (inactive),inactive,inactive
Cc1ccc2cc(C)ccc2c1,inactive,–,inactive,inactive,inactive,–,inactive,inactive,inactive,inactive,inactive,inactive,inactive,inactive,inactive,inactive,inactive,0.0091% (inactive),inactive,inactive
O=C1C2CC=CCC2C(=O)N1SC(Cl)(Cl)Cl (configuration not stated),inactive and 53.6 µM (active),25.1 µM (active) and 31.2 µM (active),–,–,inactive and 30.1 µM (active),inactive and 21.3 µM (active),6.07 µM (active),–,–,–,inactive and 24.1 µM (active),43.5 µM (active) and 3.04 µM (active),inactive,inactive and 19.2 µM (active),7.66 µM (active) and 47.8 µM (active),inactive,inactive and 30.1 µM (active),-8.8% (inactive) and -75.3% (inactive),inactive and 13.5 µM (active),inactive
